# KB-3-1 tox – kills parental KB-3-1 adenocarcinoma cells; KB-3-1 viability, CellTiter-Glo ATP luminescence, 72 h; Potency, µM (doses to about 46.1 µM), hits mostly cytotoxic; hit rate 1.4% among 400,000; AID 1347075; also: % is scaled to controls: 0 for no effect and ±100 for the full control effect; nearly all actives have a fitted effect of over 60% in size
#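 Here the drug-naive KB-3-1 line serves as comparator for MDR sub-line selectivity; cells received compound titrations, 72 h at 37 °C, then CellTiter-Glo readout.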
# KB-V1 cytotox – kills drug-selected multidrug resistant KB-V1 cells | KB-V1 MDR cells viability, CellTiter-Glo, 72 h | hit rate 3.4% among 400,000 | AID 1347076 | Potency, µM (titrated, usually from 46.1 µM), most hits filed as cytotoxic; also: % is scaled to controls: 0 for no effect and ±100 for the full control effect; nearly all actives have a fitted effect of over 60% in size
#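 Cells of the MDR subline KB-V1 are plated, dosed with compound at multiple concentrations, and incubated 72 h at 37 degrees C; CellTiter-Glo is then added and luminescence read after 10 min.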
# RORg inh – blocks mouse ROR gamma transcriptional activity | Potency, µM (series often up to 53.6 µM), without a hit: at the highest dose activity change, negative = inhibition, actives largely listed as inhibitors | Drosophila S2 Gal4-RORgamma UAS-luciferase reporter, 20 h | hit rate 5.4% among 310,000 | P51450; also: % is scaled to controls: 0 for no effect and ±100 for the full control effect; nearly all actives have a fitted effect of over 60% in size
# Target sequence (P51450 whole entry, looked up, the tested form may be a part): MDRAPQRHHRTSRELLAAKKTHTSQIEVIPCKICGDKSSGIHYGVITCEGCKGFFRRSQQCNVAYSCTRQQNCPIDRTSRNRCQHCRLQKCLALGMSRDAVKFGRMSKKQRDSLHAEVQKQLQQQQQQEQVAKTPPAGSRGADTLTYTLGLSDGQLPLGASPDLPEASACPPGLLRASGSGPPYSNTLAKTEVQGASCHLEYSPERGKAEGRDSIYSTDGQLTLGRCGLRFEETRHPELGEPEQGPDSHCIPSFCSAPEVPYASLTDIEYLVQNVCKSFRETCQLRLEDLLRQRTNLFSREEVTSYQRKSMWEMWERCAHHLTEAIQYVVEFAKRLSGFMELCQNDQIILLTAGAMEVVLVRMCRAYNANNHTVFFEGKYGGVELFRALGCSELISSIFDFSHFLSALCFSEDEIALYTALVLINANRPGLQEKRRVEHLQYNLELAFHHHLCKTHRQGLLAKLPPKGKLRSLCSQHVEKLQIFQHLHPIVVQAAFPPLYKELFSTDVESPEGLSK
#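 Luciferase reporter read in Schneider cells carrying Gal4-RORγ (mouse) and UAS-Photinus luciferase; cells given compound 1 h before 700 uM copper sulfate induction, then incubated 20 h at ambient temperature.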
# MCF10A rerep – DNA re-replication induction in MCF 10a cells; MCF 10A DNA re-replication, Hoechst nuclear intensity, 48 h; Potency, µM (top dose mostly 46.1 µM), inactives show at the top dose activity, positive = re-replication, actives largely listed as activators; hit rate 2.9% among 350,000; AID 624296; also: % of control where 0% means no effect; nearly all actives have a fitted effect of over 50% in size
# SW480 rereplic – DNA re-replication induction in SW480 cells; SW480 DNA re-replication, Hoechst DNA content imaging, 48 h; hit rate 1.8% among 340,000; AID 624297; Potency, µM (titrated, usually from 46.1 µM), without a hit: top-dose re-replication activation, most hits filed as activators; also: % of control where 0% means no effect; nearly all actives have a fitted effect of over 55% in size
#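 Per well, 250 cells were exposed to pinned compound for 48 hr. Nuclear DNA was visualised with Hoechst (40 min, 37 C) and total object intensity recorded by fluorescence scanning.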
# VP16 counter – counter-screen for ROR gamma inhibitors: Gal4-VP16 reporter | Potency, µM (series often up to 53.6 µM), without a hit: at the highest dose activity, negative = inhibition, hits mostly inhibitors | Drosophila S2 Gal4-VP16 UAS-luciferase, luminescence, 20 h | hit rate 3.5% among 310,000;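 also: Gal4-VP16 expression switched on by copper sulfate through the metallothionein promoter; % is scaled to controls: 0 for no effect and ±100 for the full control effect; nearly all actives have a fitted effect of over 50% in size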
# Active calls of the source: *; i = inactive; ? = inconclusive; · = not tested or not shown; [ ] = dose if it differs, or a comment. An excerpt weighted towards active compounds, which were near 10% of everything screened. Calls follow the shape of the dose curve; as a rule, active = well fitted curve in the direction sought with a large enough effect; inconclusive = small, poorly fitted or top-dose-only effect, or another doubt; inactive = no such curve, though single readings can be large; an effect the other way counts as inactive or inconclusive. Potency is read from the fitted curve at half-maximal effect.
SMILES,KB-3-1 tox,KB-V1 cytotox,RORg inh,MCF10A rerep,SW480 rereplic,VP16 counter
CCOC(=O)N1CCN(C(=O)CSc2nnc(-c3ccc(Cl)s3)o2)CC1,·,·,0%,·,·,4%
Cc1ccc2cc(C#N)c(NCCNC(=O)C3CC3)nc2c1C,?,3.7µM*,?,?,?,-9%
CC(=O)NC12CC3CC(C1)CC(C(=O)Nc1cccc(S(=O)(=O)N4CCCCCC4)c1)(C3)C2,i,15µM*,·,15%,0%,·
COc1ccc2cc(C(=O)C3CCCN(Cc4cccc(C)n4)C3)ccc2c1 (stereo not drawn),i,i,2µM*,?,?,13µM*
Cc1c(C(=O)NC(C)C)c(-c2ccccc2)nn1-c1ccccc1,i,21µM*,6%,2%,-194%,-7%
O=C1C(Cl)=C(NCCc2ccccc2)C(=O)c2ccccc21,?,?,·,?,5.2µM*,·
COc1ccccc1NC(=O)Nc1cccc(C)n1,21µM*,?,17%,6%,0%,-13%
Cc1cccc(NC(=S)NC(=O)c2oc3ccccc3c2C)n1,i,i,8.9µM*,18%,-10%,17%
Cc1ccccc1NC(=S)NCCc1ccccn1,i,i,16µM*,10%,?,?
COc1cccc(/C=C/C(=O)OCC(=O)Nc2nnc(-c3ccccc3)o2)c1,i,i,·,-3%,-60%,·
Cc1ccc(-c2cc(C(=O)NCC(c3ccccc3)N(C)C)c3ccccc3n2)o1 (stereo not drawn),i,i,·,?,26µM*,·
Cc1ccn2cc(-c3cccc(NS(C)(=O)=O)c3)nc2c1,i,i,-20%,-13%,0%,-11%
COc1ccccc1OCCCCCc1c(C)n[nH]c1C,?,4.6µM*,-41%,2%,0%,?
Cc1ccc(Cc2c(-c3ccc(F)cc3)nc3cc(C)ccn23)cc1,i,i,·,·,·,·
CCOc1ccc2[nH]c3c(NCCC(C)C)ncnc3c2c1,?,i,?,12µM*,?,4.5µM*
CCOc1c(OC)ccc2c3c(c(=O)oc12)CCCC3,i,8.2µM*,1%,15%,-12%,?
CC1CCN(S(=O)(=O)c2ccc3c(c2)c(=O)c(C(=O)N2CCN(c4cccc(Cl)c4)CC2)cn3C)CC1,i,i,·,·,·,·
CCOc1ccc(NC(=O)Cn2cc(C(=O)c3ccc(OCC)cc3)c(=O)c3cc4c(cc32)OCCO4)cc1,i,i,·,·,·,·
Cc1cc(NC(=O)c2c(-c3c(F)cccc3Cl)noc2C)no1,i,i,-6%,-1%,-5%,0%
N/C(=N\OC(=O)COc1ccccc1)c1ccccn1,i,i,23%,4%,18µM*,0%
N#CC1(C#N)CC(C=O)=C(N)C1(C#N)CC(=O)C12CC3CC(CC(C3)C1)C2 (stereo not drawn),i,i,-37%,18µM*,?,?
COc1ccc(-c2nc(N)ncc2-c2ccccc2)c(O)c1,i,?,-25%,1%,-1%,-7%
COc1ccccc1NC(=O)Cn1cc(S(=O)(=O)Cc2ccccc2)c2ccccc21,i,i,·,·,·,·
c1ccc(CNc2nc(NCCc3ccncc3)c3sccc3n2)cc1,i,?,·,·,·,·
O=C(CSc1ccc(Cl)cc1)Nc1nnc(-c2ccco2)o1,i,i,·,5%,?,·
SMILES,KB-3-1 tox,KB-V1 cytotox,RORg inh,MCF10A rerep,SW480 rereplic,VP16 counter
O=C(NCC(=O)N1CCN(C/C=C/c2ccccc2)CC1)c1ccc(Br)cc1,i,?,·,-5%,-21%,·
Cc1cc(F)ccc1NC(=S)NC1CCCC1,i,i,6.3µM*,0%,2%,10µM*
CCCn1c(C)nc2cc(Cl)c(N3CCN(c4nc(-c5ccc(C)cc5)cs4)CC3)cc21,?,i,4.5µM*,?,1%,?
O=C(Nc1ccc(O)c(-c2nc3ccccc3s2)c1)C1=COCCO1,i,?,?,1%,-3%,2%
C=CCNC(=S)Nc1cccc(N)c1,i,i,-17%,?,-7%,4%
COc1ccc(-c2ccc(/C=C3/C(=N)N4C(C)=CSC4=NC3=O)o2)c([N+](=O)[O-])c1,i,?,11µM*,21µM*,9%,?
Cc1nc(/N=C(\N)NC(=O)c2ccccc2)nc2ccccc12,i,i,10%,1%,-2%,-3%
O=C(NN1C(=O)/C(=C/c2cccnc2)SC1=S)C(c1ccccc1)c1ccccc1,?,i,26%,13µM*,8%,-18%
c1ccc(NCc2nc3ccccc3n2CCOc2ccccc2)cc1,i,?,13µM*,3%,·,?
CCc1sc(C(=O)N(CCOC)c2c(N)n(Cc3ccccc3)c(=O)[nH]c2=O)cc1C,i,i,·,·,·,·
COC(=O)c1ccc(Cn2cc(/C=C\[N+](=O)[O-])c3ccccc32)o1,?,i,7%[1.91 µM],?,?,?
CCOC(=O)c1c(NC(=S)Nc2ccccc2)sc2c1CCN(CC)C2,i,i,8%,-1%,0%,-3%
COc1ccc(O[C@H]2C=C[C@@H](c3ccccc3)O[C@H]2CO/N=C\C[C@@H]2C=C[C@H](OC(C)=O)[C@H](COC(C)=O)O2)cc1,·,·,0%[10 µM],·,·,3%[10 µM]
CC(C)C(=O)N1CCN(S(=O)(=O)c2ccc3ccccc3c2)CC1,i,i,?,1%,2.9µM*,-2%
O=C(O)c1ccc(B(O)O)cc1,i,?,-23%,·,·,3%
Cc1ccccc1S(=O)(=O)NC(=O)C1(C)CCN1C(=O)CCc1cccs1 (stereo not drawn),i,i,·,·,·,·
O=C(Nc1ccc2c(c1)OCO2)Nc1nnc(-c2ccncc2)s1,i,i,·,·,·,·
COc1ccc(Br)c(Cn2c(C)c(C(=O)NCCC#N)sc2=O)c1,i,i,·,·,·,·
COc1ccc(NC(=O)c2noc3c2CCCC3)cc1Cl,i,i,·,·,·,·
O=[N+]([O-])c1cc(-n2cccc2)ccc1N1CCOCC1,?,6.5µM*,20%,-2%,-6%,8%
CCc1ccc2oc(-c3cccc(NC(=O)c4ccc(N5CCC(C)CC5)c([N+](=O)[O-])c4)c3)nc2c1,i,i,·,·,·,·
COc1ccc(NS(=O)(=O)c2ccc(N3CCOCC3)c(NC(=O)c3ccc(OC)cc3)c2)cc1,i,18µM*,9%,5%,1%,-6%
Cc1ccccc1S(=O)(=O)Cc1ccc(C(=O)N2CCN(c3cccc(Cl)c3)CC2)o1,4.1µM*,4.6µM*,·,·,·,·

# Bioassay records from PubChem BioAssay.
